Screening results: PubChem, National Center for Advancing Translational Sciences (NCATS)
rTrxR1 inhibitor – qHTS Assay for Inhibitors of Mammalian Selenoprotein Thioredoxin Reductase 1 (TrxR1): qHTS. recombinant rTrxR1, NADPH fluorescence consumption, selenite substrate. Potency, µM (series often up to 114 µM), actives largely listed as inhibitors. 390,000 compounds, 1% hits; note: nearly all actives have a fitted effect of over 65% in size
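Rat TrxR1 (90 nM in the dispensed reagent) was pre-reduced with 400 uM NADPH for 5 min at room temperature, then incubated with compound for 15 min. After 400 uM selenite was added, NADPH fluorescence (Ex 340/Em 450 nm) was followed for 8 min.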
Anesthetic bind – qHTS Assay for Identification of Novel General Anesthetics; apoferritin/1-aminoanthracene competitive binding, fluorescence; AID 485281, 2010; Potency, µM (highest dose often 77.5 µM), actives largely listed as inhibitors; 350,000 compounds, 0.074% hits; note: nearly all actives have a fitted effect of over 20% in size
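10 uM apoferritin + 50% sat. 1-AMA, PBS; cpd 10 min RT; Ex380/Em535 endpoint; normalized to free probe vs complex; 4-param Hill fit; propofol titration as pos. ctrl.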
TrxR1 substrate – qHTS Assay for Substrates of Mammalian Selenoprotein Thioredoxin Reductase 1 (TrxR1): qHTS. purified TrxR1 substrate turnover, NADPH consumption readout. 390,000 compounds, 0.01% hits. Potency, µM (titrated, usually from 114 µM). AID 588456, 2011. Thioredoxin reductase 1, cytoplasmic (Rattus norvegicus), O89049; note: nearly all actives have a fitted effect of over 50% in size
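Rat TrxR1, dispensed at 90 nM, was prereduced with 400 uM NADPH (final) for 5 min at ~22 deg C, then incubated with compound 15 min before 400 uM selenite. A first-read NADPH fluorescence drop versus no-compound background flagged substrates.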
mIDH1 inhibitor – qHTS for Inhibitors of mutant isocitrate dehydrogenase 1 (IDH1): qHTS | Isocitrate dehydrogenase [NADP] cytoplasmic (Homo sapiens), O75874 | AID 602179, 2012 | IDH1-R132H enzyme, NADPH consumption, diaphorase/resazurin fluorescence | Potency, µM (highest dose often 76.6 µM), hits mostly inhibitors | 390,000 compounds, 0.093% hits; note: nearly all actives have a fitted effect of over 65% in size
Target sequence (O75874 whole entry R132H, stated change not applied): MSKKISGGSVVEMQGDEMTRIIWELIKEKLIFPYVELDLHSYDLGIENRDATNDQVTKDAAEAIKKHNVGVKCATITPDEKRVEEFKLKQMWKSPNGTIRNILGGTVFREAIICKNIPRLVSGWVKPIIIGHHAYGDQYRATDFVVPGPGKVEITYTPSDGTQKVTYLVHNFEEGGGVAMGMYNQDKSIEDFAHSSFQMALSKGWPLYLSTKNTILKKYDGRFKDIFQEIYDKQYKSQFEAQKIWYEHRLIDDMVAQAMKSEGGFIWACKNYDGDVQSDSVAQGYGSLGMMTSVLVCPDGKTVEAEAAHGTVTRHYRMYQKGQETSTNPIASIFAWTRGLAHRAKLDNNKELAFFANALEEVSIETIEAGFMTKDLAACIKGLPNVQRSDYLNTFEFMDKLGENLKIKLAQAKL
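IDH1-R132H (0.5 ug/mL dispensed) in pH 7.5 Tris buffer was preincubated 30 min with compound, then given a substrate mix of 0.016 mM NADPH and 2 mM alpha-KG for 80 min at room temperature; remaining NADPH was read by diaphorase/resazurin fluorescence.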
Glioma ERSR ind – qHTS for Inducers of the Endoplasmic Reticulum Stress Response (ERSR) in Human Glioma: qHTS | Potency, µM, most hits filed as activators | AID 602332, 2012 | U87-MG GRP78 promoter luciferase reporter, 16 h | 420,000 compounds, 0.02% hits; note: series mostly up to about 76 µM; nearly all actives have a fitted effect of over 35% in size
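Stably transfected U87-MG human glioma cells carrying a GRP78-based luminescent sensor were seeded at 1000 cells/well, pin-dosed with compounds and incubated 16 h. Luciferase reagent was then added, and end-point luminescence was read after 10 min at room temperature.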
12-LOX inh – Primary qHTS assay for inhibitors of human arachidonate 12S-lipoxygenase (ALOX12): Round 2 | Polyunsaturated fatty acid lipoxygenase ALOX12 (Homo sapiens), P18054 | purified 12hLO, xylenol orange hydroperoxide absorbance | Potency, µM (series often up to 108 µM), most hits filed as inhibitors | 580,000 compounds, 1.1% hits
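Purified human 12hLO at 150 nM in 25 mM Hepes, 0.01% Triton X-100, pH 7.0, preincubated 15 min at room temperature with compound. Reaction started with 40 uM arachidonic acid, 30 min at room temperature. Hydroperoxide measured by Fe-xylenol orange, 573/405 nm absorbance ratio.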
Hits are given with their value; – = inactive; ? = inconclusive; · = no result shown; ! = not confirmed by another sample; [ ] = dose if it differs, or a comment. Only some compounds are listed: those with a hit (about 1.7% of all), similar ones and a draw of the others. Calls come from the whole dose curve; as a rule, active = well fitted curve in the direction sought with a large enough effect; inconclusive = small, poorly fitted or top-dose-only effect, or another doubt; inactive = no such curve, though single readings can be large; an effect the other way counts as inactive or inconclusive.

SMILES | rTrxR1 inhibitor | Anesthetic bind | TrxR1 substrate | mIDH1 inhibitor | Glioma ERSR ind | 12-LOX inh
CC(Cl)C(=O)NC1CCCCC1 (stereo not drawn) | · | · | · | · | · | –
COc1ccc(C2=NOC3(CCN(Cc4cc(C)on4)C3)C2)cc1 (stereo not drawn) | · | · | · | · | · | –
N#CC(C#N)=Cc1ccc(C=C(C#N)C#N)cc1 | 7.9µM | – | – | – | – | ?
COc1ccccc1N1CCN(Cc2ccc3c(c2)OCO3)CC1 | – | · | – | – | – | 0.708µM
C=CCN(C)C[C@H]1CN2CC[C@H]1C[C@@H]2CNS(C)(=O)=O | · | · | · | · | · | –
CCN1C(=O)/C(=C\c2ccc([N+](=O)[O-])s2)C(=O)NC1=S | · | – | · | · | · | ·
C[N+]1(C)C2CCC1CC(OC(=O)c1c[nH]c3ccccc13)C2 (stereo not drawn) | – | · | – | – | – | 44.7µM
O=C1NC(=O)C(=Cc2cccc(OCCOc3ccccc3)c2)C(=O)N1 | 16µM | ? | – | – | – | ?
COc1ccc(C2SCC(=O)Nc3c2c(C)nn3-c2ccc(C)cc2)cc1OC (stereo not drawn) | · | · | · | · | · | –
Cc1ccc([N+](=O)[O-])[c]2c1[O][Hg]2 | · | · | · | · | · | 0.051µM
COc1ccc(CN2CCNCC2)c(OC)c1OC | ? | – | – | – | – | –
Cc1ccc(NC(=O)N(Cc2ccc3c(c2)OCO3)C2CCN(Cc3ccccc3)CC2)cc1Cl | – | – | – | – | – | 45µM
C[C@]12CC[C@@H]3c4ccc(OC(=O)N(CCCl)CCCl)cc4CC[C@H]3[C@@H]1CC[C@@H]2O | · | · | · | · | – | ·
COc1ccc(CN2C(=O)CC(=O)NC2=O)cc1 | ? | – | –[0.457 µM] | – | – | –
Cc1ccsc1/C=C1\C(=O)NC(=S)N(C)C1=O | 32µM | – | – | – | – | ?
CCOC(=O)[C@]12Cc3cc(C)ccc3[C@H]1N(C1CCCCC1)C(=O)c1ccccc12 | · | · | · | · | · | 50µM
Cc1c(C=C2C(=O)N(C)C(=S)N(C)C2=O)c2ccccc2n1CC(=O)NCC1CCCO1 (stereo not drawn) | 12.6µM | – | – | – | – | –
COc1ccc(/C=C2\C(=O)NC(=S)N(C)C2=O)cc1C | ? | – | – | – | – | ?
CC[C@H]1CN2CC[C@H]1C[C@@H]2CNS(=O)(=O)c1ccc(Cl)cc1 | · | · | · | · | · | –
O=C(O)C1CN(Cc2ncc[nH]2)CCN(C(=O)Cc2cccs2)C1 (stereo not drawn) | · | · | · | · | · | –
CN(C)c1ccc(C=C2C(=O)NC(=S)NC2=O)cc1 | 4µM | · | – | – | ? | ?
CC1(O)CCC2C3CCC4=CC(=O)CCC4=C3C=CC21C (stereo not drawn) | –[2.29 µM] | · | –[2.29 µM] | – | – | –
C[N+]1(C)[C@@H]2CC[C@H]1CC(OC(=O)[C@@H](CO)c1ccccc1)C2 (stereo partly drawn) | – | – | – | – | – | 17.8µM
CCN1C(=O)NC(=O)/C(=C\c2cn(CC(=O)N3CCCCC3C)c3ccccc23)C1=O (stereo not drawn) | 20µM | – | – | – | – | ·
CCOC(=O)[C@]12Cc3cc(Cl)ccc3[C@H]1N(C1CCCCC1)C(=O)c1cc(OC)ccc12 | · | · | · | · | · | 45µM
C[C@]12CC[C@@H]3c4cc(O)c(O)cc4CC[C@H]3[C@@H]1CC[C@@H]2O | ? | – | – | – | – | 7.9µM
CCN(CC)C(=O)c1ccc(NC(=O)c2cc(-c3ccco3)nc3ccccc23)cc1 | · | · | · | · | · | 31.6µM
C[C@]12CC[C@@H]3c4ccc(O)c(O)c4CC[C@H]3[C@@H]1CC[C@@H]2O | ? | ? | – | – | – | 5µM
C=C[C@H]1CN2CC[C@H]1C[C@@H]2CNC(=O)c1ccc(C#N)cc1 | · | · | · | · | · | –
CN(C)c1ccc(C=C2C(=O)NC(=O)NC2=O)cc1 | –[2.29 µM] | · | – | – | – | ?
